Several values for one entry are separate records, joined by “and”; a condition that tells them apart may be missing. Equal values may be shown once. Inconclusive results are not listed. Activity calls are given as the source filed them. Unless noted, the call rests on the fitted dose curve; in most records, active means well fitted curve in the direction sought with a large enough effect; inconclusive means small, poorly fitted or top-dose-only effect, or another doubt; inactive means no such curve, though single readings can be large; an effect the other way counts as inactive or inconclusive.

Assay [1] can be described thus: Cell Viability - LYMP2-006 (AID 978). Further: on the % scale 0 is the no-effect control and ±100 the full control effect; nearly all actives have a fitted effect of over 60% in size. The method in brief: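 Human lymphoblastoid cells, 2500 per well, were preincubated 5 hr at 37 C, then exposed to compounds for 24 hr at 37 C in complete medium. Viability was read as intracellular ATP by CellTiter-Glo luminescence; AC50 from Hill-equation fits of qHTS concentration-response data.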
Assay [2] is described as follows: Cell Viability - LYMP2-007 (AID 979).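 Further: cells exposed to compound for 24 h before reading; 0% = DMSO only and the negative end = 92 µM tetraoctylammonium bromide; nearly all actives have a fitted effect of over 60% in size.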 The method in brief: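 Human lymphoblastoid LYMP2-007 cells (2500/well) preincubated 5 h at 37 C, then treated 24 h at 37 C in complete medium. Viability by CellTiter-Glo ATP luminescence after 30 min at room temperature; AC50 from Hill fits.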
Assay [3] can be described thus: Cell Viability - LYMP2-008 (AID 980). Further: on the % scale 0 is the no-effect control and ±100 the full control effect; nearly all actives have a fitted effect of over 60% in size. The essentials: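 LYMP2-008 lymphoblastoid cells (2500/well) plated 5 h, then treated 24 h at 37 C in complete medium. Viability read as intracellular ATP by CellTiter-Glo luminescence after 30 min at room temperature; AC50 from Hill fits.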
The nature of assay [4]: Cell Viability - LYMP2-012 (AID 982).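 Further: cellular ATP by luciferase luminescence where a drop means cytotoxicity; cells exposed to compound for one day before reading; 0% = DMSO only and full loss = 92 µM tetraoctylammonium bromide; nearly all actives have a fitted effect of over 55% in size.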
Assay [5] can be described thus: Cell Viability - LYMP2-014 (AID 983).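 Further: plate controls were DMSO only for no effect and 92 µM tetraoctylammonium bromide for full effect; nearly all actives have a fitted effect of over 50% in size.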 The essentials:
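LYMP2-014 human lymphoblastoid cells, 2500/well, treated 24 h at 37 C in complete medium; viability by CellTiter-Glo ATP luminescence after 30 min at room temperature. AC50 from Hill fits of qHTS concentration-response; tetraoctylammonium bromide positive control.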

A short description of assay [6]: Cell Viability - LYMP2-016 (AID 984). Further: on the % scale 0 is the no-effect control and ±100 the full control effect; nearly all actives have a fitted effect of over 55% in size. The essentials:
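Human lymphoblastoid cells (LYMP2-016), 2500/well in complete medium, preincubated 5 hr at 37 C, then compound-treated 24 hr at 37 C. Intracellular ATP read by CellTiter-Glo luminescence after 30 min at room temperature; AC50 from Hill-equation concentration-response fits.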

The nature of assay [7]: Cell Viability - LYMP2-018 (AID 985).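 Further: compound exposure lasted 24 hr at 37 °C; plate controls were DMSO only for no effect and tetraoctylammonium bromide at 92 µM for full effect; nearly all actives have a fitted effect of over 50% in size.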 The essentials: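 Human lymphoblastoid LYMP2-018 cells, 2500/well, settled 5 hr at 37 C then exposed to compound 24 hr at 37 C; intracellular ATP measured by CellTiter-Glo luminescence. AC50 from Hill-equation concentration-response fits.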
The nature of assay [8]: Cell Viability - LYMP2-020 (AID 986).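 Further: plate controls were DMSO only for no effect and tetraoctylammonium bromide at 92 µM for full effect; nearly all actives have a fitted effect of over 55% in size.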 The essentials:
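Human lymphoblastoid LYMP2-020 cells (2500/well) preincubated 5 h at 37 C, then treated 24 h at 37 C. Viability measured as intracellular ATP by CellTiter-Glo luminescence after 30 min at room temperature; AC50 from Hill fits.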

The nature of assay [9]: Cell Viability - LYMP2-022 (AID 987).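 Further: 0% = DMSO alone and full effect = tetraoctylammonium bromide at 92 µM; nearly all actives have a fitted effect of over 55% in size.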 The essentials: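 LYMP2-022 lymphoblastoid cells (2500/well, complete medium) were treated with compounds for 24 hours at 37 C; intracellular ATP was then read by CellTiter-Glo luminescence after 30 min at room temperature. AC50 values were derived from Hill-equation fits.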
Assay [10] can be described thus: Cell Viability - LYMP2-024 (AID 988).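 Further: plate controls were DMSO only for no effect and 92 µM tetraoctylammonium bromide for full effect; nearly all actives have a fitted effect of over 60% in size.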 The essentials:
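Human lymphoblastoid LYMP2-024 cells (2500/well) rested 5 hr, then treated with compound for 24 hr at 37 C in complete medium. Viability was measured as intracellular ATP by CellTiter-Glo luminescence. AC50 values came from Hill-equation fits.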

Assay [11] can be described thus: Cell Viability - LYMP2-026 (AID 989). Further: on the % scale 0 is the no-effect control and ±100 the full control effect; nearly all actives have a fitted effect of over 50% in size. The essentials:
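Human lymphoblastoid LYMP2-026 cells, 2500/well, exposed to compound 24 h at 37 C in complete medium. Viability as intracellular ATP by CellTiter-Glo luminescence; AC50 from Hill fits of qHTS concentration-response.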

The target in assay [12] is Alpha-galactosidase A (Homo sapiens) (UniProt P06280). Put plainly: Counterscreen for Glucocerebrosidase Inhibitors: qHTS Assay for Human alpha-Galactosidase at pH 4.5 (AID 992). Further: 0% is about no effect. The method in brief:
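Read-out is 4-methylumbelliferone fluorescence (365 nm excitation, 440 nm emission) after a pH 10 NaOH/glycine stop. Reactions held 2 nM enzyme and 80 uM substrate at pH 4.5 for 20 min at room temperature.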

A short description of assay [13]: Cell Viability - LYMP1-002 - Assay at 24 hr (AID 993). Further: on the % scale 0 is the no-effect control and ±100 the full control effect. The method in brief: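 Human lymphoblastoid LYMP1-002 cells (2500/well) treated 24 h at 37 °C; viability as intracellular ATP by CellTiter-Glo luminescence. Tetraoctylammonium bromide as positive control; AC50 from Hill-equation fits of qHTS concentration-response.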
Assay [14] is described as follows: Cell Viability - LYMP1-002 - Assay at 40 hr (AID 994). The method in brief:
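LYMP1-002 human lymphoblastoid cells (2500/well, complete medium) were treated with compounds for 40 hr at 37 C. Intracellular ATP was measured by CellTiter-Glo luminescence, and AC50 values came from Hill-equation fits of concentration-response data; tetraoctylammonium bromide was the positive control.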

The nature of assay [15]: Validation of Assay for Modulators of Lamin A Splicing (AID 1459; active means well fitted curve in the direction sought with a large enough effect in the signal ratio; the % refers to the signal ratio;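 further: cells exposed to compound for two days before reading; 0% is about no effect; ratio rise marks activators and ratio drop marks inhibitors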). The method in brief: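 S3 HeLa cells stably expressing a lamin A-EGFP splicing minigene and DsRed2 were seeded at 600 cells/well in Opti-MEM with 2% FBS, pin-dosed, and incubated 48 hrs at 37 °C, 5% CO2. Laser-scanning cytometry (488 nm) gave GFP/RFP total intensity ratio.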
Assay [16] can be described thus: qHTS Assay for Lipid Storage Modulators (AID 1519; calls by dose curve; on activity change, negative = inhibition: on the % scale 0 is the no-effect control and ±100 the full control effect). The settings on record: Drosophila S3 cells, BODIPY lipid droplet/cell ratio, laser cytometry, cells loaded with oleic acid. The method in brief: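 Cells seeded at 5,000 per well were treated with compounds over a concentration series and loaded with oleic acid (400 uM, as added). Lipid droplet fluorescence (488 nm excitation, 500-530 nm channel) was read by laser-scanning cytometry and normalized to 20 uM Triacsin C.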

Assay [17] addresses DNA repair nuclease/redox regulator APEX1 (Homo sapiens) (UniProt P27695). Put plainly: qHTS Validation Assay for Inhibitors of the Human Apurinic/apyrimidinic Endonuclease 1 (APE1) (AID 1705; further: potency means the concentration at half of the fitted maximal effect;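 on activity change, negative = inhibition: TAMRA fluorescence gain over two minutes as APE1 cuts a quenched THF abasic duplex; on the % scale 0 is the no-effect control and ±100 the full control effect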). The method in brief: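 Human APE1 was preincubated with compound for 15 min at room temperature, then 50 nM (final) THF-abasic double-stranded DNA substrate bearing 5'-TAMRA and 3'-BHQ-2 was added. Incision-driven fluorescence rise (ex 525/em 598 nm) was read kinetically.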
(qHTS replaces the single test concentration by a dilution series.)

In assay [18] the target is Endonuclease 4 (Escherichia coli (strain K12)) (UniProt P0A6C1). The experiment in a line: Counterscreen for APE1 Inhibitors: qHTS Validation Assay for Inhibitors of Endonuclease IV (AID 1708). Further: potency means the concentration at half of the fitted maximal effect. On activity change, negative = inhibition: on the % scale 0 is the no-effect control and ±100 the full control effect. The method in brief: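 qHTS concentration-response format; LOPAC1280 tested under APE1-screen conditions. 2 nM enzyme, 15 min compound preincubation at RT, then 50 nM TAMRA/BHQ-2 abasic substrate; kinetic fluorescence read, three reads at 60 s intervals.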
(A counterscreen serves to expose hits that act by an unwanted route or on another target.)

The nature of assay [19]: Counterscreen for APE1 Inhibitors: Fluorescent Dye Displacement Validation Assay (AID 1707).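 Further: plate controls were ThO with dsDNA and no compound for no effect and ThO without dsDNA for full effect.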 The essentials: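 ThO 250 nM + dsDNA 50 nM (THF abasic site, 5'-TAMRA), Tris-HCl pH7.5/50mM NaCl/2 mM MgCl2/0.01% Tween-20; compounds pin-transferred; ex 480/em 540 nm endpoint. Neutral = no compound; no-DNA ThO wells = negative control.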
Where [20] appears, read: measured here: cell count channel max response.
[21] abbreviates: measured here: lipid channel max response.

DNA repair nuclease/redox regulator APEX1 (Homo sapiens), sequence (P27695 whole entry, looked up): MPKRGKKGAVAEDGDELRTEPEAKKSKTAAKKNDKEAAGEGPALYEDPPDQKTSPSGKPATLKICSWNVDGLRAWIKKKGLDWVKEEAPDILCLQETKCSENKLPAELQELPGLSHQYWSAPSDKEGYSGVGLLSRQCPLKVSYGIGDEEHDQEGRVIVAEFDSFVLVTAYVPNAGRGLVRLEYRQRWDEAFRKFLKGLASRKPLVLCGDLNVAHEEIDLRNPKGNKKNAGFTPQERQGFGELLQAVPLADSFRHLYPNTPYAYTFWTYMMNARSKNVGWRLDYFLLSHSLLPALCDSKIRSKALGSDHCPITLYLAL
Alpha-galactosidase A (Homo sapiens), sequence (P06280 whole entry, looked up): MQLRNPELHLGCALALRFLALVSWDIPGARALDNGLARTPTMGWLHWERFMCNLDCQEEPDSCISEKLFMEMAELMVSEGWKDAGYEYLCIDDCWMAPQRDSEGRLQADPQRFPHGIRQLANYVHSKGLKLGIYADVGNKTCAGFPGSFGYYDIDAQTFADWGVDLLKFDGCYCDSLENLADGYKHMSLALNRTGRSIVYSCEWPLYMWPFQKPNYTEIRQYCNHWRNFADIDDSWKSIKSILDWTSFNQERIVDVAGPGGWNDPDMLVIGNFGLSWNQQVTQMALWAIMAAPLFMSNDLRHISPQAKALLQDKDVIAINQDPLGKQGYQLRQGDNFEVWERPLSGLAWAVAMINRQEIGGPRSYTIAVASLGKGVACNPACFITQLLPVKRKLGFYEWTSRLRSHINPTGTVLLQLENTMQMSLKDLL

With `NCCS(=O)(=O)O`, the compound was called inactive in [1], in [2], in assay [3], in assay [4], in [5] and in [6]. Moreover, the outcome in [7], in [8], in assay [9], in assay [10], in [11] and in assay [12] was inactive. The result in assay [13] and in assay [15] was inactive. The Potency entry in [14], in [17] and in assay [18] was “inactive” throughout. Moreover, in [16] (at 57.5 µM (top of the series)), the activity change, negative = inhibition was 4.96% (inactive) and -0.7% (inactive). Moreover, the max response in assay [16] (setting [20]) was -11.2% and -31.9%; in [16] (setting [21]) it was 15.8% and -31.4%.
Regarding `CN(C)c1nc(N(C)C)nc(N(C)C)n1`, the call in assay [12] and in [15] was inactive. The activity change, negative = inhibition in assay [16] (at 25.7 µM (top of the series)) is -1.28% (inactive); in [16] (at 57.5 µM (top of the series)), 7.55% (inactive) and -0.1% (inactive). Moreover, the max response in assay [16] (setting [20]) was 4.02% and 17.6% and 11.3%; in assay [16] (setting [21]), 2.91% and 27.7% and 12.4%. For the same compound, in assay [18], the Potency result is “inactive”.
As to `CN1CCC(=C2c3ccccc3C=Cc3ccccc32)CC1`, the compound was classed as inactive in assay [12]. For the same compound, the activity change, negative = inhibition in [16] (at 25.7 µM (top of the series)) is -4.01% (inactive); in assay [16] (at 57.5 µM (top of the series)) it was 0.516% (inactive). For the same compound, the max response in assay [16] (setting [20]) was 4.35% and -11%; in [16] (setting [21]), -0.358% and -12.9%. Also, the Potency result in assay [17], in [19] and in assay [18] was “inactive” in each case.
In the case of `O=C1c2c(O)ccc(O)c2C(=O)c2c(NCCNCCO)ccc(NCCNCCO)c21`, the result in assay [12] was inactive. The figures for the activity change, negative = inhibition in assay [16] (at 25.7 µM (top of the series)) and in [16] (at 57.5 µM (top of the series)) were 0.282% (inactive) and -5.29% (inactive), respectively. In addition, the max response in assay [16] (setting [20]) is -20.6% and -20.2%; in assay [16] (setting [21]), -20.7% and -20.9%. In addition, the Potency in assay [17] and in assay [18] was 2000 nM (active) each time. In assay [19], the Potency entry was “inactive”.
Consider `Clc1ccc2c(c1)C(N1CCNCC1)=Nc1ccccc1O2`, for which the result in [12] and in assay [15] was inactive. The activity change, negative = inhibition in assay [16] (at 25.7 µM (top of the series)) is -5.1% (inactive); in assay [16] (at 57.5 µM (top of the series)) it was 3.92% (inactive) and 1.18% (inactive). Further, the max response in assay [16] (setting [20]) is -3.99% and 1.39% and 11.5%; in [16] (setting [21]), -7.98% and 5.5% and 12.2%.

These data come from PubChem BioAssay (NCATS).
